Compounds with a hit are over-represented: about 21% of the library has one in this group of screens.
MRP-1 activ: activates MRP-1; hit rate 0.61% among 140,000; H69AR cells + doxorubicin, viability rescue, CellTiter-Glo; AID 799; viability increase, % at 10 µM;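 active = viability gain under doxorubicin at or above a set limit, the compound median plus 3 SD, cut at about 4.7% in these data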;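 also: MRP-1 overexpressing cells given doxorubicin 25 µM after compound pretreatment; 18-22 h compound pretreatment then 72 h with doxorubicin before readout; 0% = doxorubicin-only wells and 100% = vehicle-treated cells without doxorubicin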
MRP resist rev: MRP-mediated drug resistance reversal | H69AR cells + 2 uM doxorubicin, CellTiter-Glo, 72 h | differential viability (reversal), % at 10 µM | hit rate 0.04% among 85,000 | AID 602;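 active = viability drop by adding the cancer drug above about 55%, with treated viability meeting a 40% cutoff, limit read from the data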;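 also: viability without doxorubicin minus viability with 2 µM doxorubicin for each compound; larger differential means the compound sensitizes cells more to doxorubicin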
CYP2C9 activ: CYP2C9 (human) activation; P11712; recombinant CYP2C9, luciferin-H conversion, luminescence; stronger effect = higher value; factor 1 = untreated enzyme, 0 = blocked; activation factor at 5 µM; hit rate 1.4% among 96,000; AID 1024;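 active = activation factor of 2 or more for CYP2C9 at a 5 µM dose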;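 also: 0 = sulfaphenazole-blocked wells and 1 = vehicle-only wells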
CYP2C19 activ: activators of human cytochrome P450 2C19; P33261; recombinant CYP2C19, luciferin-H EGE luminescence; stronger effect = higher value; 0 = fully inhibited enzyme, 1 = untreated enzyme; activation factor at 5 µM; 96,000 tested, under 10 active; AID 1025;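 active = activation factor of at least 2 at 5 µM in the primary screen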;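 also: 0 = wells with 2.5 mM tranylcypromine and 1 = vehicle-only wells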
Target sequence (P33261 whole entry, looked up): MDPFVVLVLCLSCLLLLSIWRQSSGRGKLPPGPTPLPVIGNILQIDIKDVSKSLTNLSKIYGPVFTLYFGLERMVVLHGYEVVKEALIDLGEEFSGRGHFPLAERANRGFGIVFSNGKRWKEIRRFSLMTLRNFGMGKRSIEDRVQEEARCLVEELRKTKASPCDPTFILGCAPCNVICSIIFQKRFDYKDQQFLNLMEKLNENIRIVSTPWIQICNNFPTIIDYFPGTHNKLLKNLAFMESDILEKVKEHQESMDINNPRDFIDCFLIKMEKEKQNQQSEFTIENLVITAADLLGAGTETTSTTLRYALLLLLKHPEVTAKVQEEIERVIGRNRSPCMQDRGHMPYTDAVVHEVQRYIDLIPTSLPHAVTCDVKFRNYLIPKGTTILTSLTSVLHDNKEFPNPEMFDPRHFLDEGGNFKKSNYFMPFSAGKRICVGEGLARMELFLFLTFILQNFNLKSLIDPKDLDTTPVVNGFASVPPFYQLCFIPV
CYP2C19 inh: blocks human cytochrome P450 2C19 | CYP2C19 Supersomes, luciferin-H EGE luminescence, 30 min | inhibition, % at 5 µM | hit rate 21% among 96,000 | AID 778;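 active = CYP2C19 inhibition above a set limit at 5 µM in the primary screen, cut at about 50% in these data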;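 also: plate controls were negative control wells for no effect and 2.5 mM tranylcypromine positive control for full effect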
CYP2C9 inh: blocks human cytochrome P450 2C9. P11712. inhibition, % at 5 µM. CYP2C9 Supersomes, luciferin-H conversion, luminescence. AID 777. hit rate 20% among 96,000;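 active = blocking of liver enzyme CYP2C9 beyond about 50% at 5 µM, limit read from the data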
An asterisk follows results filed as active; x = not tested or not shown.

SMILES	MRP-1 activ	MRP resist rev	CYP2C9 activ	CYP2C19 activ	CYP2C19 inh	CYP2C9 inh
O=C(NCc1ccc2c(c1)OCO2)c1nnc(Cc2ccc(Cl)cc2)o1	-0.6	5.8	x	x	x	x
Cc1cc(C)nc(SCC(=O)n2c3c(c4ccccc42)CCCC3)n1	1.5	x	x	x	x	x
Cc1cc(C(=O)CSc2nc3ccc(Cl)cc3[nH]2)c(C)n1C	1.4	15.5	0.1	0.1	94.5*	93.0*
N#Cc1cc2c(nc1SCc1cccnc1)CCC2	0.5	-2.1	0.8	0.1	86.6*	22.9
O=C(N/N=C/C1C(c2ccccc2)C1(Cl)Cl)c1cccc(Br)c1 (stereo not drawn)	-3.6	x	0.3	0.8	17.5	70.5*
CCOC(=O)N1CCC(NC(=O)C2CCCN(C(=O)N3CCOc4ccccc43)C2)CC1 (stereo not drawn)	-1.6	8.9	0.2	0.8	15.9	79.6*
CCOC(=O)C1CCN(C(=O)CS(=O)Cc2nc(-c3ccc(C)cc3)oc2C)CC1 (stereo not drawn)	-3.6	10.5	0.3	0.6	39.7	66.9*
Cc1cc(NS(=O)(=O)Cc2ccccc2)no1	-0.5	-9.4	1	1	-1.0	4.6
Cc1cc(C)nc(NS(=O)(=O)c2cccs2)c1	-2.1	28.6	x	x	x	x
CC(=O)N1CCCc2ccccc21	-1.1	2.0	0.6	0.9	9.6	37.3
Cc1n[nH]c(C)c1S(=O)(=O)N1CCCC(C(=O)NCc2ccccc2Cl)C1 (stereo not drawn)	-2.7	2.8	x	x	x	x
c1cc2c(cc1Cn1cnnn1)OCO2	0.1	9.5	0.4	0.9	14.6	56.0*
COC(=O)[C@@]1(Cc2ccc(OC)cc2)[C@H]2c3cc(C(=O)N(C)C)[nH]c3C[C@H]2CN1C(=O)c1ccccc1	-3.8	x	x	x	x	x
Cc1ccc(SC(c2ccccc2)C(Cn2cncn2)C(=O)c2ccccc2)cc1 (stereo not drawn)	-1.6	x	0	0	99.1*	100.3*
N#Cc1nn(-c2ccccc2)nc1N1CCCCC1	-1.5	2.5	0.5	0.8	15.6	50.7*
CCOc1cc(S(=O)(=O)NCc2ccco2)c(OCC)cc1-n1cnnn1	-3.2	-2.5	0.3	0.7	31.3	68.6*
O=C(CNc1ccc(Oc2ccccc2)cc1)N1CCOCC1	-1.3	3.1	1.2	1.1	-9.3	-17.7
C=C(C)CSc1nc2ccccc2[nH]1	-0.3	x	x	x	x	x
CSc1ccc(Cl)c(C(=O)OCC(=O)NCc2ccco2)c1	-0.3	6.2	0.6	0.1	92.8*	43.0
O=C(Cc1csc(Nc2nc(=S)[nH]c3ccccc23)n1)NCc1ccccc1Cl	-5.8	x	0.2	0.7	34.8	82.6*
COc1ccc(Cn2c3nc4ccccc4nc3c3c(=O)n(Cc4ccco4)c(C)nc32)cc1	x	1.0	0.7	1	0.2	25.9
O=C(CSc1nc2ccccc2o1)NC(=O)NCc1ccco1	-3.6	-5.4	0.8	0.5	51.1*	24.9
CCCCn1cnc2c(c1=O)c1nc3ccccc3nc1n2Cc1ccc2c(c1)OCO2	x	-6.7	x	x	x	x
O=C(COc1ccccc1)Nc1ccc(S(=O)(=O)NCc2ccco2)cc1	-1.1	12.0	0.5	0.8	17.4	50.8*
CC(C)C(NC(=O)OC(C)(C)C)C(=O)N1CCCC1C(=O)NC(Cc1ccccc1)C(N)=O (stereo not drawn)	0.3	14.6	1.2	1.2	-20.7	-20.0
SMILES	MRP-1 activ	MRP resist rev	CYP2C9 activ	CYP2C19 activ	CYP2C19 inh	CYP2C9 inh
COc1ccc(-c2nn3c(-c4ccncc4)nnc3s2)cc1OC	x	-1.9	x	x	x	x
O=C(CCCc1c[nH]c2ccccc12)NCc1ccc2c(c1)OCO2	-4.2	13.4	0.5	0.2	83.1*	50.6*
COc1ccc(/C=N/NC(=O)CNC(=O)C2COc3ccccc3O2)cc1OC (stereo not drawn)	-1.4	x	x	x	x	x
Cc1cc(C)cc(N(CC(=O)NCc2ccco2)C(=O)c2snc(C(N)=O)c2N)c1	-2.2	4.5	x	x	x	x
C=CCn1c(COc2ccc(F)cc2)nnc1SCC(=O)N1CC(=O)Nc2ccccc21	1.5	19.4	2.1*	0.5	47.7	-109.8
Cc1ccc(C)c(NC(=S)NC(NC(=O)N(C)C)C(Cl)(Cl)Cl)c1 (stereo not drawn)	-1.3	x	0.2	0.3	69.8*	77.9*
CNc1oc(Cc2cccc3ccccc23)nc1C#N	-1.5	-3.4	0.7	0	95.7*	34.5
